CHT inh – human CHT choline transport inhibition; B-score at 10 µM; CHT-expressing cells, membrane potential dye, choline response; active compounds read low; AID 488975; 0.86% of 310,000 active; Q9GZV3;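 active means B-score over 3 SD under the library average, and starting fluorescence ratio not unusually high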;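 further: choline stimulus applied at its EC90 after an EC20 pre-addition; B-score computed on integrated fluorescence ratio after choline addition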
Target sequence (Q9GZV3 whole entry, looked up): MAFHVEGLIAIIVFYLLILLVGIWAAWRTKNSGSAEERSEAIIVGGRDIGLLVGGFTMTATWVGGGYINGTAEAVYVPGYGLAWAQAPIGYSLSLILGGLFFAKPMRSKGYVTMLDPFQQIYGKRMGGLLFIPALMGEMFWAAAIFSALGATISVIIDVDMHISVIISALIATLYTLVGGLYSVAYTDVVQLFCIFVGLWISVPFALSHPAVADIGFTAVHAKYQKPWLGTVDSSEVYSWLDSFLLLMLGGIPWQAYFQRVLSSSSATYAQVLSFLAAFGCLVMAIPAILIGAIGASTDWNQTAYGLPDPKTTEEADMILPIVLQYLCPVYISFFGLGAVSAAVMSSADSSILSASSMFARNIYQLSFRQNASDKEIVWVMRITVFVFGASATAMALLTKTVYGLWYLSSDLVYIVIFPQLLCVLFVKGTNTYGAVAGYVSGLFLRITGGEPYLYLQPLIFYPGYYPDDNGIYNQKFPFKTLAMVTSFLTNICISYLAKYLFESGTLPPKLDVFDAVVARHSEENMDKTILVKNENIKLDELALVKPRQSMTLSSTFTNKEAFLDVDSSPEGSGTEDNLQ
CHT PAM – allosteric activators of human choline transporter CHT | Q9GZV3 | CHT-expressing cells, membrane potential dye, choline EC20; active compounds read high; LV-AA mutant CHT in HEK293 cells | B-score at 10 µM | 0.49% of 310,000 active | AID 488977;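 active means initial fluorescence not abnormally high and integrated response B-score, plate-corrected, over 3 SD above library mean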
A1 inh – inhibitors of the anti-apoptotic protein A1, read as caspase activation; AID 2462; 0.066% of 330,000 active; caspase activation, % (no concentration beside the values); MEF A1-2A-BIM cells, Caspase-Glo 3/7 luminescence, 3 h; percent of clofoctol response, vehicle zero;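 active means over half of replicate activation scores above 10%, or exactly half above 10 with the replicate mean above 10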
NALP1 inh – NALP1 inhibition. S. cerevisiae NALP1/ASC/caspase-1 growth, X-gal OD620, 72 h. 0.61% of 280,000 active. inhibition, % at 10 µM; in the data active means inhibition mostly above about 24%, no sharp cut-off; inactive means mostly below about 32%
SUMO Mot1 rescue – inhibitors of SUMOylation pathway: yeast Mot1-301 growth rescue; S. cerevisiae Mot1-301 growth rescue, ATP luminescence, 38.5C; percent above DMSO median, 100 means doubled; growth rescue, % at 18.8 µM; 1% of 320,000 active;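 active means every valid replicate shows activation above 250% relative to neutral control wells; inactive means the rest, any valid replicate at or below 250%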;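 further: OY570 slx delta 5 strain wells were the positive control but not used for scaling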
NLRP3 yeast inh – NALP3 inhibition in yeast; Yeast reconstituted NLRP3/ASC/caspase-1, beta-gal luminescence, 24 h; inhibition, % at 10 µM; 0.39% of 330,000 active;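 active means inhibition of 50% or more; inactive means inhibition below 50%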;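 further: plate controls were induced DMSO wells for no effect and uninduced yeast grown without galactose for full effect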
Mot1 SUMO dose – yeast SUMO pathway inhibition in dose response. shares compounds with SUMO Mot1 rescue. S. cerevisiae Mot1-301 galactose growth, ATP luminescence, 24 h; -100 = growth of slx-deleted rescue strain. growth activity, percent, % at 42 µM. 2,300 tested, under 10 active;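 active means Signal drops as the depositor expects, and the fitted half-maximal dose is no more than ten times the top valid tested dose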;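 further: more negative values mean stronger growth rescue toward the control strain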
* = called active by the depositor; i = inactive; . = no result given; + = active, no number; [ ] = remark or other dose. Shown are actives, neighbours in structure and some others; about 3% of the full set was active somewhere.

SMILES | CHT inh | CHT PAM | A1 inh | NALP1 inh | SUMO Mot1 rescue | NLRP3 yeast inh | Mot1 SUMO dose
Cc1sc2ncnc(Nc3ccccc3)c2c1C | i | i | 0.6 | -2.9 | 370.8* | 46.1 | -0.3
c1ccc(-c2nc(N3CCCCCC3)c3ccccc3n2)nc1 | i | i | 0.2 | 9.2 | -13.6 | 32.6 | .
COc1ccccc1CNC(=O)C/C(C)=N/NC(=O)COc1ccc(C)cc1Br | i | i | -0.5 | 32.4 | 168.1 | 12.5 | .
Cc1occc1-c1nnc(SCC(=O)NC2CCCCC2C)o1 (centres undefined) | . | . | . | . | . | 35.9 | .
Cc1ccc(C(=O)Nc2scc(-c3ccccc3)c2C(=O)O)o1 | i | i | -6.3 | 3.9 | -18.0 | -7.0 | .
OC[C@H]1O[C@H](OC[C@H]2OC(O)[C@H](O)[C@@H](O)[C@@H]2O)[C@H](O)[C@@H](O)[C@@H]1O (some centres undefined) | i | i | 0.7 | . | 6.0 | 2.2 | .
CCOc1ccc(N(C(=O)C2CCCO2)C2C=CS(=O)(=O)C2)cc1 (centres undefined) | i | i | 1.3 | 11.2 | 814.4* | 11.7 | 0.3
O=C(CSc1nccc(=O)[nH]1)c1cc2ccccc2o1 | i | i | -0.7 | 7.3 | 585.6* | 6.0 | -0.3
CN(C)c1ccc(NC(=O)CSc2nc(N)c(C(=O)Nc3ccc(N(C)C)cc3)s2)cc1 | i | i | 0.4 | 8.8 | 465.7* | 21.4 | 0.2
CCN(CC)CCN(C(=O)c1ccc2c(c1)CCCC2)c1nc2ccc(F)cc2s1 | i | i | -0.2 | -0.6 | -10.9 | 28.7 | .
COc1ccc(CC(=O)Nc2cc(S(=O)(=O)N3CCCCC3)ccc2C)cc1 | . | . | . | . | . | 21.1 | .
CCCNC(=O)Nc1cc(OC)c(OC)cc1Cc1nccc2cc(OC)c(OC)cc12 | i | i | -0.2 | 26.4 | -15.5 | 7.4 | .
C/C(=N\N=C(c1ccccc1)c1ccccc1)c1ccco1 | i | i | 0.6 | 0.8 | 576.4* | 9.7 | -0.1
Cc1ccc2nc(SCC(=O)Nc3cccc(S(N)(=O)=O)c3)[nH]c2c1 | i | i | 0.5 | . | 740.8* | -9.6 | 0.1
CN=C1SC(CC(=O)Nc2sc3c(c2C#N)CCCC3)C(=O)N1C (centres undefined) | i | i | -0.3 | 8.9 | 364.2* | 11.9 | 0.2
COc1ccc(Cc2nnc(NCCO)[nH]c2=O)cc1 | i | i | 1.2 | 1.5 | 446.5* | 14.5 | -0.2
CC(=O)CCN1CCOCC1 | i | i | 0.2 | 26.6 | 28.0 | 16.7 | .
COc1cc(Br)c(/C=C/c2ccc3cccc(O)c3n2)cc1OC | i | i | 1.0 | -8.5 | 13.9 | -0.5 | .
Cc1c(Cl)cccc1-c1ccc(CNCc2ccccn2)o1 | i | i | -0.6 | 4.8 | 32.2 | 21.6 | .
O=C(NCCN1CCOCC1)c1ccc2c(c1)N(Cc1ccccc1F)C(=O)c1ccccc1S2(=O)=O | i | i | . | 2.7 | . | -2.1 | .
CC(=O)N1CCc2cc(S(=O)(=O)NCCC3=CCCCC3)ccc21 | i | i | -0.1 | . | + | 2.9 | 0.0
Cc1ccc(S(=O)(=O)N2CCCCC2)cc1C(=O)NCc1ccccn1 | i | i | 0.0 | 22.0 | -8.8 | 3.8 | .
CC(C)(C)C(=O)Nc1ccc(C(=O)NCc2cccnc2)cc1 | i | i | -0.1 | -10.5 | 429.8* | 3.1 | 0.0
COc1cc(C(=O)Nc2ccc(S(=O)(=O)N3CCOCC3)cc2)c([N+](=O)[O-])cc1OC | i | i | 0.8 | -8.2 | 70.6 | 14.4 | .
COc1ccc(N2CCN(C(=O)c3cn(CC4CCCCC4)nn3)CC2)cc1 | i | i | 0.0 | 5.8 | 11.7 | 4.5 | .
SMILES | CHT inh | CHT PAM | A1 inh | NALP1 inh | SUMO Mot1 rescue | NLRP3 yeast inh | Mot1 SUMO dose
O=C(c1cc(N2C(=O)C3C4CCC(C4)C3C2=O)ccc1Cl)N1CCCCCC1 (centres undefined) | i | i | 0.2 | -8.9 | 361.0* | 0.1 | 0.6
CCCCC(=O)Nc1cc2nn(-c3ccc(OC)cc3)nc2cc1C | i | i | -0.7 | 6.7 | 497.3 | 10.4 | .
CCc1ccc2[nH]c(=O)c(C(c3nnnn3Cc3ccccc3)N3CCOCC3)cc2c1 (centres undefined) | i | i | 1.0 | -3.8 | 478.3* | 7.7 | -0.2
CC(Oc1ccc(Br)cc1Br)C(=O)Nc1cccnc1Cl (centres undefined) | i | i | 1.7 | 6.5 | -9.4 | 22.8 | .
COc1cccc2c1cc1c(=O)n(CC(=O)NCCCN3CCCCC3)nc(C)n12 | i | i | 0.2 | 24.6 | -19.6 | -4.7 | .
Cc1ccc(S(=O)(=O)N2CCN(c3ccccc3)CC2)cc1C(=O)NC1CCCCC1 | i | i | 0.2 | 5.6 | -9.1 | 20.9 | .
Cc1ccc(NC(=O)COC(=O)c2csc3c2CCC(C)C3)cc1S(=O)(=O)N1CCCCC1 (centres undefined) | i | i | -0.3 | 41.6 | + | 43.9 | -0.1
COc1ccc(-c2[nH]ncc2CNCCn2cccn2)c(F)c1 | i | i | 0.4 | 12.5 | + | 3.9 | -0.2
CC/C(=N\Nc1ccc([N+](=O)[O-])cc1)c1ccccc1 | i | i | 0.1 | 8.5 | 415.3* | 32.1 | -0.3
O=C(COc1ccc(F)cc1)Nc1nnc(S(=O)(=O)N2CCCC2)s1 | i | i | -0.6 | 19.6 | -1.9 | 5.5 | .
Oc1cccc2ccc(/C=C/c3ccccc3Br)nc12 | i | i | -8.0 | 2.6 | 528.3* | 33.6 | -0.2
O=C(CN1C(=O)NC2(CCCc3ccccc32)C1=O)N1CCCCC1 (centres undefined) | i | i | 0.3 | . | 7.9 | 1.9 | .
CCC(c1nnnn1CCOC)N1CCN(C(=O)c2ccco2)CC1 (centres undefined) | i | i | 0.4 | -8.1 | -13.4 | 14.5 | .
CN(C)S(=O)(=O)c1cccc(COC(=O)c2ccc(Cl)cc2O)c1 | i | i | 0.4 | . | 185.3 | -6.0 | .
CCCn1cnc2c(c1=O)c1nc3ccccc3nc1n2Cc1ccccc1OC | . | . | . | 15.5 | . | . | .
CC(=O)N(C(C)=O)C1=C(C#N)C2(CCCCC2)Cc2ccccc21 | i | i | -0.4 | 14.9 | 871.4* | 16.2 | -1.5
O=c1/c(=C/c2ccco2)sc2nc(-c3ccccc3Br)nn12 | i | i | 0.7 | 12.8 | 381.3* | 7.9 | 0.9

Screens as filed in PubChem.
